The values below come from PubChem BioAssay AID493056 (National Center for Advancing Translational Sciences (NCATS), 2011).

Structures are written as SMILES. Out of some 360,000 compounds screened, about 2,400 (0.67%) were called active. Only a selection was taken, and actives are over-represented in it overall. Unmarked numbers belong to inactive results. No stated cut-off is given here; in the data, active means enhancement above about 30%; inactive means the rest.

Chain of Thyrotropin-releasing hormone receptor (Homo sapiens) (P34981 whole entry, looked up): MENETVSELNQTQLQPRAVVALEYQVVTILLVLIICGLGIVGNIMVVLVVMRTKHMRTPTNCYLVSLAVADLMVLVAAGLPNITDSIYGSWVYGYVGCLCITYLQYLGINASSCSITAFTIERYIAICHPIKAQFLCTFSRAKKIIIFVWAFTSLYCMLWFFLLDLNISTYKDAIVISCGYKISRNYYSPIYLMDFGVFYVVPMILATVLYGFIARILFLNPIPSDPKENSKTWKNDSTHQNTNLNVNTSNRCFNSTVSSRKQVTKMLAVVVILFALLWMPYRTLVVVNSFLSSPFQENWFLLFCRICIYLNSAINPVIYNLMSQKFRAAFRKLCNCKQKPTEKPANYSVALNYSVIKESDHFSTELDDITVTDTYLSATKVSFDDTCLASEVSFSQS

This experiment concerns the target Thyrotropin-releasing hormone receptor (Homo sapiens) (UniProt P34981). Put plainly: qHTS for Small Molecule Agonists and Allosteric Enhancers of Human TRH Receptor: Primary Screen for Enhancers. Further: 0% is about no effect. The following applies: TRHR cells, fluo-8 calcium fluorescence, EC20 TRH enhancement; at 2 µM; hits give high values. From the text: NIH Chemical Genomics Center [NCGC] NIH Molecular Libraries Probe Centers Network [MLPCN] MLPCN Grant: MH089816-01 Assay Submitter (PI): Marvin Gershengorn This project aims to identify small drug-like molecules that activate (agonists) the thyrotropin releasing hormone (TRH) receptor (TRHR) or enhance its TRH-stimulated activity (allosteric enhancers). TRHR, a drug-accessible cell surface receptor expressed in specific brain regions, and its ligand TRH have been implicated in several central nervous system disorders, including depression and anxiety. Small molecule TRHR agonists or allosteric enhancers that are metabolically stable and able to cross the blood-brain barrier might serve as probes to elucidate the roles of brain TRH receptors in animal models, and might be valuable as lead compounds for the development of drugs to treat patients with central nervous system disorders. Upon TRHR-Gq activation in TRHR cells, intracellular calcium is released from stores in the endoplasmic reticulum. […] This primary screen measures compound-induced enhancement of an EC20 stimulation of the receptor by its native ligand.
For the HTS assay freshly prepared cells are plated at a density of 2000/well in 3 ul of complete DMEM medium containing 10% serum in 1536-well plates and cultured over night at 37 C in a humidified incubator with 5% CO2. The next day, 2 ul of a no wash calcium dye (ABD Bioquest) was added to the cells and plates were incubated at room temperature for 1 hour. For the assay, assay plates were loaded into the FDSS kinetic plate reader. A 10 cycle (1 second/cycle) baseline measurement is taken and then the FDSS online 1536 pintool delivers 23 nl of compound library (as well as TRH controls) to the plate. The plate is measured for kinetically at 1 cycle/sec for 180 seconds and is considered to be the agonist portion of the assay (eg, compounds which activate a positive calcium response during this portion are flagged as potential agonists). Following the 180 second read, 1 ul of either an EC20 (positive modulation assay) is delivered by an onboard pipette head. Measurements are taken kinetically for an additional 180 seconds. TRHR FDSS Screening Protocol 1. Reagent, 3 uL 2000 cells/well 1536 TC treated Black plate in media containing 10% FCS 2. Time, 18 hours, 33.5C 5% CO2 (cells grown at 37C) 3. Reagent, 2 uL ABD fluo-8 Ca dye 4. Time, 30 min-1.5hrs hours, Room temp (6 plates/batch) 5. Detector, EX 480/EM 530C, FDSS 10 cycles baseline (1sec/cycle) 6. Compound, 23 nL of stock solution from library 7. Detector, EX 480/EM 530C, FDSS 230 cycles (1sec/cycle) Agonist mode 8. Compound, 1 ul EC20 of TRH made up in HEPES HBSS, 10 nM final 9. Detector, EX 480/EM 530C, FDSS 100 cycles (1sec/cycle) Potentiator mode
Regarding `CC(C)c1ccc(OCC(=O)N2CCN(C)CC2)c(Br)c1`, the enhancement is -3.04%.

In the case of `C/C(CCc1c[nH]c2ccccc12)=N\O`, the enhancement is 30.5% (active).

Regarding `C[N+]1(C)CCOC(O)(c2ccc(-c3ccc(C4(O)C[N+](C)(C)CCO4)cc3)cc2)C1` (stereo not given), the enhancement was 36.7% (active).

For the molecule `CCC/C(=N\O)c1c[nH]c2ccccc12`, the enhancement is -0.263%.

Take `CC(C)(C)c1ccc(OC(=O)N2CCCCC2)cc1`: the enhancement was 2.54%.

In the case of `Cc1ccc(-n2c(/C=C/c3cccc(C(F)(F)F)c3)nc3ccccc3c2=O)cc1`, the enhancement is -5.54%.

For `CC(C)Oc1cccc(C(=O)C2CCCN(C3CCOCC3)C2)c1` (stereo not given), the enhancement is 5.95%.

`O=C(OCCN1CCOCC1)C1(c2ccccc2)CCCC1`: the enhancement was -3.33%.

For the molecule `CCC(C)n1c(O)c(/C=N/Nc2nc3c(c(=O)n(C)c(=O)n3C)n2C)c(=O)[nH]c1=S` (stereo not given), the enhancement is -2.9%.

`Cc1ccc(-c2nc3ccccc3c(=O)n2-c2ccc(Br)cn2)cc1`: the enhancement is 3.56%.

Take `O=C(c1cc(S(=O)(=O)N2CCOCC2)ccc1F)N1CCC2(CC1)OCCO2`: the enhancement is 5.79%.

For the molecule `CCOP(=S)(OCC)C(O)CCCCCn1c(=O)c(F)cn(C2CCCO2)c1=O` (stereo not given), the enhancement is 31.8% (active).

As to `Cc1cccc(Cn2cccc(C(=O)Nc3ccc4c(c3)OCCO4)c2=O)c1`, the enhancement was -1%.

With `CC(C)N(CC#CCC1(O)c2ccccc2-c2ccccc21)C(C)C`, the enhancement is -0.877%.

Consider `COc1ccc(CNCCc2c[nH]c3ccccc23)cc1OC`, for which the enhancement is 8.12%.
